“And” between values parts separate entries of the source, which are not always exact repeats. Equal values may be shown once. Unmarked numbers belong to inactive results. Results filed as inconclusive are left out. Entries that show only a call come without a potency. The source made the active and inactive calls. The call rests on the fitted dose curve; in most records, active means well fitted curve in the direction sought with a large enough effect in the repeat runs; inconclusive means weak or mixed curves; inactive means no such curve, though single readings can be large; an effect the other way counts as inactive or inconclusive.
Legend:
[1] = Caspase-3/7 induction in HepG2 cells by small molecules, qHTS assay (AID 1346978); further: nearly all actives have a fitted effect of over 15% in size
Procedure, shortened: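 Wild-type HepG2 cells (2,000/well) were settled 5 h at 37 C, 5% CO2, then exposed to compounds in DMSO for 17 h. Caspase-3/7 activity was read by luminescence 30 min after adding Caspase-Glo 3/7 reagent at room temperature.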

[2] = Caspase-3/7 induction in CHO-K1 cells by small molecules, qHTS cell viability counter screen (AID 1346979); further: nearly all actives have a fitted effect of over 35% in size
Procedure, shortened: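 Cytotoxicity counter screen run in parallel with the caspase-3/7 assay: CHO-K1 cells, 16hr compound treatment at 37C, then CellTiter-Fluor for 1hr before fluorescence reading.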

[3] = Caspase-3/7 induction in CHO-K1 cells by small molecules, qHTS assay (AID 1346980); further: nearly all actives have a fitted effect of over 15% in size
Procedure, shortened: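 Wild-type cells were seeded at 1,500 per well and settled 5 hr at 37 C, 5% CO2, then exposed to DMSO-dissolved compounds for 17 hr. Caspase-Glo 3/7 reagent was added, and luminescence was read after 30min at room temperature.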

[4] = Caspase-3/7 induction in HepG2 cells by small molecules, qHTS cell viability counter screen (AID 1346981); further: nearly all actives have a fitted effect of over 30% in size; on activity change, negative = cytotoxicity: series mostly up to about 92 µM
Procedure, shortened: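 After a 5-hr attachment period at 37 C and 5% CO2, wild-type HepG2 cells received compounds in DMSO. Sixteen hours later CellTiter-Fluor was dispensed and the fluorescent signal quantified after a further hour.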

[5] = molecular target: Nuclear receptor subfamily 1 group I member 2 (Homo sapiens) (UniProt O75469); assay: Human pregnane X receptor (PXR) small molecule agonists, qHTS assay (AID 1346982); further: nearly all actives have a fitted effect of over 35% in size
Chain of Nuclear receptor subfamily 1 group I member 2 (Homo sapiens) (O75469 whole entry, looked up): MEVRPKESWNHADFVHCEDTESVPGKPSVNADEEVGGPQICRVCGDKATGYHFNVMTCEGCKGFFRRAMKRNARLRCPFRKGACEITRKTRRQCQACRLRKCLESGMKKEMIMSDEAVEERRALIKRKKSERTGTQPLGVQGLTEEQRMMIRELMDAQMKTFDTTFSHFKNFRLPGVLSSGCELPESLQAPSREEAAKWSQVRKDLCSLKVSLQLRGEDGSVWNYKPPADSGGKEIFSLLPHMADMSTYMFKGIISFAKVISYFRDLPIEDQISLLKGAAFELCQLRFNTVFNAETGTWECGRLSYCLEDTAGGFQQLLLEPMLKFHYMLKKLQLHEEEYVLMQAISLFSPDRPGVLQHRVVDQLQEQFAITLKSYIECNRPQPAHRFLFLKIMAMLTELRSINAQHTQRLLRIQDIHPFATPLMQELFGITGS
Procedure, shortened: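 Tox21 qHTS; PXR-Luc HepG2; compounds pinned from DMSO; 24 hr, 37 C; ONE-Glo luciferase detection, 30 min room temperature.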

[6] = molecular target: Cytochrome P450 2D6 (Homo sapiens) (UniProt P10635); assay: Cytochrome P450 Family 2 Subfamily D Member 6 (CYP2D6) small molecule antagonists: luciferase reporter qHTS assay (AID 1671196); further: nearly all actives have a fitted effect of over 50% in size; on activity change, negative = inhibition: series mostly up to about 120 µM
Chain of Cytochrome P450 2D6 (Homo sapiens) (P10635 whole entry, looked up): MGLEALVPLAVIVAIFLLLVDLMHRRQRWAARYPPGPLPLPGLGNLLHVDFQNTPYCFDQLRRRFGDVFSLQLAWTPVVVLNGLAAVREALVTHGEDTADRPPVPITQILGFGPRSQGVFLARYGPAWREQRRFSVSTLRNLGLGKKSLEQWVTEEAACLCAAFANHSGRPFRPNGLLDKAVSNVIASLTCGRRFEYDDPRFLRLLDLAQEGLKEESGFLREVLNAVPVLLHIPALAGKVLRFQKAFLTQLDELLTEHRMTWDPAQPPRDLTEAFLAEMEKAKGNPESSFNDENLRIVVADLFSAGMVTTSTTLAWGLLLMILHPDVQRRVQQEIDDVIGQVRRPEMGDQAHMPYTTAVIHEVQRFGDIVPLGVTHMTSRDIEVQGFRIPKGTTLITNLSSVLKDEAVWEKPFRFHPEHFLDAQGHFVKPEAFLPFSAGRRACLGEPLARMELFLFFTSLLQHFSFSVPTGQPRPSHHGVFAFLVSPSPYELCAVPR
Procedure, shortened: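 Room-temperature luminescent CYP2D6 activity assay: compound preincubated 10 min with enzyme–substrate mix, NADPH-initiated reaction 1 h, detection reagent 20 min before reading.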

[7] = molecular target: Cytochrome P450 2C19 (Homo sapiens) (UniProt P33261); assay: Cytochrome P450 Family 2 Subfamily C Member 19 (CYP2C19) small molecule antagonists: luciferase reporter qHTS assay (AID 1671197); further: nearly all actives have a fitted effect of over 65% in size; on activity change, negative = inhibition: series mostly up to about 120 µM
Chain of Cytochrome P450 2C19 (Homo sapiens) (P33261 whole entry, looked up): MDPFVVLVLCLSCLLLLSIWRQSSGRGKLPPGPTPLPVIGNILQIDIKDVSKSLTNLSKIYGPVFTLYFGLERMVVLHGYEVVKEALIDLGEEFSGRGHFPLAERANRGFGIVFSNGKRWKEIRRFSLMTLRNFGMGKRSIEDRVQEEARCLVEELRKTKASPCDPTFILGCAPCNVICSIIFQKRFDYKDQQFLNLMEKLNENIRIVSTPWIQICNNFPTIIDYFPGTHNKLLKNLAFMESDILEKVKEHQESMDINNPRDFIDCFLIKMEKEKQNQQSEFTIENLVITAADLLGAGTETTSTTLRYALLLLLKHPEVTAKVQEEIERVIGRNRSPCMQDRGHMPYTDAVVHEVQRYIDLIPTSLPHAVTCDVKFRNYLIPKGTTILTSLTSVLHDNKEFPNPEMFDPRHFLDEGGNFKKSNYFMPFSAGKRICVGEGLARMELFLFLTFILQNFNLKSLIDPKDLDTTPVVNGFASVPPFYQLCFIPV
Procedure, shortened: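 Light output is proportional to CYP2C19 activity: proluciferin substrate is converted to luciferin, then detected by a luciferin detection reagent that also stops the 1 h, 37C NADPH-driven reaction. Ketoconazole serves as positive control.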
Potency means the concentration at half of the fitted maximal effect.

| Structure (SMILES) | Potency [1] | Potency [2] | Potency [3] | Potency [4] | Potency [5] | Potency [6] | Potency [7] | caspase activation [1] | activity change, negative = cytotoxicity [2] | caspase-3/7 activation [3] | activity change, negative = cytotoxicity [4] | activation [5] | activity change, negative = inhibition [6] | activity change, negative = inhibition [7] |
| --- | --- | --- | --- | --- | --- | --- | --- | --- | --- | --- | --- | --- | --- | --- |
| NCCCN1CCOCC1 | inactive | inactive | inactive | inactive | inactive | 35.5 µM (active) | inactive |  |  |  |  |  |  |  |
| CCCCCC[C@@H](O)C/C=C\CCCCCCCC(=O)OC | inactive | inactive | inactive | inactive | inactive | inactive | 25.3 µM (active) |  |  |  |  |  |  |  |
| C=CC(=O)OCCOCCOCCOCCOC(=O)C=C | 68 µM (active) | 8.68 µM (active) and 13.6 µM (active) | 9.74 µM (active) and 12.1 µM (active) | 30.8 µM (active) and 27.1 µM (active) | inactive | inactive | inactive |  |  |  |  |  |  |  |
| Cc1c(N)cccc1[N+](=O)[O-] | inactive | inactive | inactive | inactive | inactive | inactive | inactive |  |  |  |  |  |  |  |
| C=C1[C@H]2CC[C@@H]3[C@H]2C(C)(C)CCC[C@]13C | inactive | inactive | inactive | inactive | inactive | inactive | inactive |  |  |  |  |  |  |  |
| CCN(CC)c1ccc2c(-c3ccccc3C(=O)O)c3ccc(=[N+](CC)CC)cc-3oc2c1 | inactive | 2.17 µM (active) | inactive | 5.45 µM (active) | 24.3 µM (active) | 35.6 µM (active) | 71 µM (active) |  |  |  |  |  |  |  |
| CCC(Cl)CCC(Cl)C(Cl)CC(Cl)C(Cl)C(Cl)CCl (centres undefined) | inactive | inactive | inactive | inactive | inactive | inactive | inactive |  |  |  |  |  |  |  |
| Cc1ccc(N=Nc2c(O)c(C(=O)O)cc3ccccc23)c(S(=O)(=O)O)c1 | inactive | 23.6 µM (active) | inactive | 29.7 µM (active) | inactive | inactive | inactive |  |  |  |  |  |  |  |
| C1CCCNCCC1 | inactive | inactive | inactive | inactive | inactive | inactive | inactive |  |  |  |  |  |  |  |
| O=P(O)(OCc1ccccc1)OCc1ccccc1 | inactive | inactive | inactive | inactive | inactive | inactive | inactive |  |  |  |  |  |  |  |
| COC(=O)c1ccc(I)cc1S(=O)(=O)NC(=O)Nc1nc(C)nc(OC)n1 | inactive | inactive | inactive | inactive | inactive | inactive | inactive |  |  |  |  |  |  |  |
| CC1=CC=C(C(C)C)CC1 | inactive | inactive | inactive | inactive | inactive | inactive | 35.6 µM (active) |  |  |  |  |  |  |  |
| CCCC(=O)Nc1ccc(O)c(C(C)=O)c1 | inactive | inactive | inactive | inactive | inactive | inactive | inactive |  |  |  |  |  |  |  |
| O=[N+]([O-])c1ccc(NCCO)c(OCCO)c1 | inactive | 48.6 µM (active) | inactive | 27.3 µM (active) | inactive | inactive | inactive |  |  |  |  |  |  |  |
| CCCCCCCCCOS(=O)(=O)O | inactive | inactive | inactive | inactive | inactive | inactive | 79.6 µM (active) |  |  |  |  |  |  |  |
| CCOC(=O)C(O)c1ccccc1 (centres undefined) | inactive | inactive | inactive | inactive | inactive | inactive | inactive |  |  |  |  |  |  |  |
| CCOC(=O)Cc1cccc2ccccc12 | inactive | inactive | inactive | inactive | inactive | inactive | 20 µM (active) |  |  |  |  |  |  |  |
| CN1Cc2cc(C(=O)N3CCC(C4CCNCC4)CC3)ccc2NC(CC(=O)O)C1=O (centres undefined) | inactive | inactive | inactive | inactive | inactive | inactive | inactive |  |  |  |  |  |  |  |
| CCN(CC)CCNC(=O)c1cc(Br)c(N)cc1OC | inactive | inactive | inactive | inactive | inactive | 4.9 µM (active) | inactive |  |  |  |  |  |  |  |
| CCCCCCc1ccc(-c2ccc(C#N)cc2)cc1 | inactive | inactive | inactive | inactive | inactive | 39.2 µM (active) | 44 µM (active) |  |  |  |  |  |  |  |
| CCC(CC)Nc1ccc(C)c(C)c1 | inactive | inactive | inactive | inactive | inactive | inactive | 7.1 µM (active) |  |  |  |  |  |  |  |
| CCCCCCCCCCCc1ccccc1 | inactive | inactive | inactive | inactive | inactive | inactive | inactive |  |  |  |  |  |  |  |
| c1cc(CCCc2ccncc2)ccn1 | inactive | inactive | inactive | inactive | 61.1 µM (active) | 1.78 µM (active) | 1.59 µM (active) |  |  |  |  |  |  |  |
| CCNc1cc(O)ccc1C | inactive | 60.4 µM (active) | inactive | inactive | 48 µM (active) | 39.5 µM (active) | 35.2 µM (active) |  |  |  |  |  |  |  |
| CCc1cc(C2=C(C(=O)O)N(c3ccccc3C(F)(F)F)S(=O)(=O)c3ccccc32)cc2c1OCO2 | inactive | 30.3 µM (active) | inactive | 15.2 µM (active) | inactive | inactive | 78.7 µM (active) |  |  |  |  |  |  |  |
| Cc1ccc(C(C)OC(=O)C2(C)CCC(C(=O)O)C2(C)C)cc1 (centres undefined) | inactive | inactive | inactive | inactive | inactive | inactive | inactive |  |  |  |  |  |  |  |
| NC(N)=NCCC[C@H](N)C(=O)O |  |  |  |  |  |  |  | 0.0391% [at 8.39 µM] | -0.503% [at 8.39 µM] | 0.0695% [at 8.39 µM] | -0.647% [at 8.39 µM] | -5.55% [at 8.39 µM] | -7.41% [at 10.5 µM] | 24.2% [at 10.5 µM] |

Source: PubChem BioAssay (Tox21)
